Test results from PubChem BioAssay (Tox21).
Values joined by “and” are separate entries in the source; they are usually repeats but may differ in a detail not shown here. Equal entries are not always repeated. Results filed as inconclusive are left out. Entries that show only a call come without a potency. Some compounds were tested as several samples or in several runs, with calls that do not always agree. Active and inactive are the calls of the source. Unless noted, calls follow the shape of the dose curve; as a rule, active = well fitted curve in the direction sought with a large enough effect in the repeat runs; inconclusive = weak or mixed curves; inactive = no such curve, though single readings can be large; an effect the other way counts as inactive or inconclusive.

How the values were obtained:
[1] = qHTS assay to identify small molecule agonists of the estrogen receptor alpha (ER-alpha) signaling pathway in the presence of an antagonist - cell viability counter screen (AID 1259386); also: nearly all actives have a fitted effect of over 30% in size; also: potency is read from the fitted curve at half-maximal effect
Summary of the method: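 Compounds tested at 15 concentrations for 22 h at 37C alongside 10.0nM (final) ICI-182,780 antagonist, in VM7Luc4E2 cells grown in phenol red-free, charcoal-stripped medium. Viability read by CellTiter-Fluor fluorescence after 1 h reagent incubation.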

[2] = target: Progesterone receptor (Homo sapiens) (UniProt P06401); experiment: qHTS assay to identify small molecule agonists of the progesterone receptor (PR) signaling pathway (AID 1346784; calls by dose curve; also: nearly all actives have a fitted effect of over 30% in size)
Summary of the method: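 PR-UAS-bla HEK 293T cells carrying a UAS-driven beta-lactamase reporter were seeded in medium with 2% charcoal-stripped FBS, preincubated 6 hr at 37C, then exposed to compounds in DMSO for 16 hr; agonism was read by LiveBLAzer B/G FRET fluorescence.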

[3] = target: Progesterone receptor (Homo sapiens) (UniProt P06401); experiment: qHTS assay to identify small molecule antagonists of the progesterone receptor (PR) signaling pathway (AID 1346795; active = well fitted inhibition curve with a large enough effect in the signal ratio in the repeat runs, not every such curve was filed as active; the % refers to the signal ratio; also: potency is read from the fitted curve at half-maximal effect)
Summary of the method: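 PR-UAS-bla HEK293T cells carrying a UAS-driven beta-lactamase reporter were plated in medium with 2% charcoal-stripped FBS and rested 6 hr at 37C. Compounds were added with 1 nM R5020 (final) for 16 hr, then FRET substrate loaded 2 hr at room temperature.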

[4] = qHTS assay to identify small molecule antagonists of the TGF-beta/Smad signaling pathway - cell viability counter screen (AID 1346824); also: nearly all actives have a fitted effect of over 50% in size; also: potency is read from the fitted curve at half-maximal effect
Summary of the method: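 SBE-bla HEK 293T cells were plated overnight at 37 C, then given compounds in DMSO plus TGF-beta1 (added as 0.25 ng/mL solution) for 5 hr. After the bla read, CellTiter-Glo was added to the same wells and luminescence read after 30 min at room temperature.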

[5] = qHTS assay to identify small molecule agonists of the TGF-beta/Smad signaling pathway - cell viability counter screen (AID 1346829); also: nearly all actives have a fitted effect of over 45% in size; also: potency is read from the fitted curve at half-maximal effect
Summary of the method: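 Compound-treated SBE-bla HEK 293T cells (5 hr, 37 C) were assessed for viability with CellTiter-Glo in parallel with the reporter read.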

[6] = target: Thyrotropin-releasing hormone receptor (Homo sapiens) (UniProt P34981); experiment: qHTS assay to identify small molecule antagonists of the thyrotropin-releasing hormone receptor (TRHR) signaling pathway (AID 1346877; active = well fitted inhibition curve with a large enough effect in the repeat runs, not every such curve was filed as active; also: series mostly up to about 51 µM)
Summary of the method: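 Antagonist mode: after a 5 min room-temperature compound exposure, cells were stimulated with 1 nM (final) TRH. Dye-loaded TRHR-HEK293 cells were used, and calcium-dependent fluorescence was followed for 3 min, with 15-point titrations run in triplicate.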

[7] = target: Thyrotropin-releasing hormone receptor (Homo sapiens) (UniProt P34981); experiment: qHTS assay to identify small molecule agonists of the thyrotropin-releasing hormone receptor (TRHR) signaling pathway (AID 1346891; calls by dose curve; also: series mostly up to about 58 µM)
Summary of the method: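 TRHR-expressing HEK293 cells were plated 18 h at 37 °C/5% CO2, loaded with calcium dye 2 h at 37 °C, then given compound in DMSO; fluorescence was read kinetically for 3 min at 1 s intervals.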

[8] = Human pregnane X receptor (PXR) small molecule agonists, qHTS cell viability counter screen (AID 1346977); also: nearly all actives have a fitted effect of over 50% in size; also: potency is read from the fitted curve at half-maximal effect
Summary of the method: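 PXR-Luc HepG2 cells in medium with 5% charcoal-stripped FBS were pre-incubated 5hr, then exposed to compounds for 24hr at 37C. Viability was read in the same wells by CellTiter-Fluor fluorescence, reagent added after 23hr with a 1hr incubation.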

[9] = Caspase-3/7 induction in HepG2 cells by small molecules, qHTS assay (AID 1346978); also: nearly all actives have a fitted effect of over 15% in size; also: potency is read from the fitted curve at half-maximal effect
Summary of the method: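 Wild-type HepG2 cells (2,000/well) were settled 5 h at 37 C, 5% CO2, then exposed to compounds in DMSO for 17 h. Caspase-3/7 activity was read by luminescence 30 min after adding Caspase-Glo 3/7 reagent at room temperature.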

[10] = Caspase-3/7 induction in CHO-K1 cells by small molecules, qHTS assay (AID 1346980); also: nearly all actives have a fitted effect of over 15% in size; also: potency is read from the fitted curve at half-maximal effect
Summary of the method: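 Wild-type cells were seeded at 1,500 per well and settled 5 hr at 37 C, 5% CO2, then exposed to DMSO-dissolved compounds for 17 hr. Caspase-Glo 3/7 reagent was added, and luminescence was read after 30min at room temperature.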

[11] = target: Nuclear receptor subfamily 1 group I member 2 (Homo sapiens) (UniProt O75469); experiment: Human pregnane X receptor (PXR) small molecule agonists, qHTS assay (AID 1346982); also: nearly all actives have a fitted effect of over 35% in size; also: potency is read from the fitted curve at half-maximal effect
Summary of the method: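 Agonist mode: luminescence from ONE-Glo after 24 h compound exposure at 37C in HepG2 cells carrying hPXR-responsive CYP3A4 luciferase, plated in charcoal-stripped serum medium 5 h beforehand.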

[12] = target: Nuclear receptor subfamily 1 group I member 2 (Rattus norvegicus) (UniProt Q9R1A7); experiment: Rat pregnane X receptor (rPXR) activation by small molecules, qHTS assay (AID 1346983); details: rPXR luciferase reporter cells, One-Glo luminescence, 24 h; max activation: stronger effect = higher value; also: nearly all actives have a fitted effect of over 20% in size; also: potency is read from the fitted curve at half-maximal effect
Summary of the method: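 Cell-based rPXR luciferase reporter assay, 2,000 cells per well, rested 5hr at 37 C before compound addition in DMSO, then 24 hr at 37 C. One-Glo reagent was added and luminescence read after 30 min at room temperature.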

[13] = target: Nuclear receptor subfamily 1 group I member 2 (Homo sapiens) (UniProt O75469); experiment: Human pregnane X receptor (PXR) activation by small molecules, qHTS assay (AID 1346985); also: nearly all actives have a fitted effect of over 40% in size; also: potency is read from the fitted curve at half-maximal effect
Summary of the method: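 DPX-2 cells (HepG2 co-transfected with a PXR response element and a CYP3A4-promoter luciferase construct) were seeded at 2,000 per well, rested 5 hr at 37C, then exposed to DMSO-dissolved compounds for 24 hr. Activation was read as luciferase luminescence.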

[14] = qHTS assay to identify small molecule antagonists of the progesterone receptor (PR) signaling pathway - cell viability counter screen (AID 1346798); also: nearly all actives have a fitted effect of over 50% in size; also: potency is read from the fitted curve at half-maximal effect
Summary of the method: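 PR-UAS-bla HEK293T cells in medium with 2% charcoal-stripped FBS were treated with compounds plus R5020 for 16 hr at 37C. Cell viability was then read by CellTiter-Glo luminescence after 30 min at room temperature in the same wells.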

[15] = qHTS assay to identify small molecule agonists of the progesterone receptor (PR) signaling pathway - cell viability counter screen (AID 1346799; calls by dose curve; also: nearly all actives have a fitted effect of over 45% in size; also: potency is read from the fitted curve at half-maximal effect)
Summary of the method: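 PR-UAS-bla HEK293T cells, 3,000 per well in medium with 2% charcoal-stripped FBS, were preincubated 6 hr at 37C, then exposed to compounds for 16 hr; viability was read as CellTiter-Glo luminescence after 30 min at room temperature.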

[16] = Caspase-3/7 induction in CHO-K1 cells by small molecules, qHTS cell viability counter screen (AID 1346979); also: nearly all actives have a fitted effect of over 35% in size; also: potency is read from the fitted curve at half-maximal effect
Summary of the method: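 Wild-type CHO-K1 cells were seeded at 1,500 per well, rested 5hr at 37 C, then exposed to compounds in DMSO. After 16hr, CellTiter-Fluor reagent was added and fluorescence read 1hr later as the viability measure.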

[17] = Caspase-3/7 induction in HepG2 cells by small molecules, qHTS cell viability counter screen (AID 1346981); also: nearly all actives have a fitted effect of over 30% in size; also: potency is read from the fitted curve at half-maximal effect
Summary of the method: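 CellTiter-Fluor fluorescence measured viability in the same wells used for Caspase-Glo 3/7. HepG2 (wild type) at 2,000 cells/well were pre-incubated 5 hr, dosed, and given reagent at 16 hr, with 1 hr further at 37C.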

[18] = target: Cytochrome P450 2D6 (Homo sapiens) (UniProt P10635); experiment: Cytochrome P450 Family 2 Subfamily D Member 6 (CYP2D6) small molecule antagonists: luciferase reporter qHTS assay (AID 1671196); also: nearly all actives have a fitted effect of over 50% in size; also: potency is read from the fitted curve at half-maximal effect
Summary of the method: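 CYP2D6 activity was followed as luminescence from its luciferin product after a 1 h NADPH-driven reaction at room temperature. Enzyme-substrate mix and compound were pre-incubated for 10 min, and the signal was read 20 min after adding detection reagent.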

[19] = qHTS assay to identify small molecule agonists of the TGF-beta/Smad signaling pathway (AID 1346859; active = well fitted activation curve with a large enough effect in the signal ratio in the repeat runs, not every such curve was filed as active; the % refers to the signal ratio; also: series mostly up to about 77 µM)
Summary of the method: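 HEK 293T cells stably carrying a beta-lactamase reporter driven by the Smad binding element were seeded overnight, exposed to DMSO-dissolved compounds for 5 hr at 37 C, 5% CO2, then loaded with FRET substrate for 2 hr at room temperature.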

Chain of Nuclear receptor subfamily 1 group I member 2 (Homo sapiens) (O75469 whole entry, looked up): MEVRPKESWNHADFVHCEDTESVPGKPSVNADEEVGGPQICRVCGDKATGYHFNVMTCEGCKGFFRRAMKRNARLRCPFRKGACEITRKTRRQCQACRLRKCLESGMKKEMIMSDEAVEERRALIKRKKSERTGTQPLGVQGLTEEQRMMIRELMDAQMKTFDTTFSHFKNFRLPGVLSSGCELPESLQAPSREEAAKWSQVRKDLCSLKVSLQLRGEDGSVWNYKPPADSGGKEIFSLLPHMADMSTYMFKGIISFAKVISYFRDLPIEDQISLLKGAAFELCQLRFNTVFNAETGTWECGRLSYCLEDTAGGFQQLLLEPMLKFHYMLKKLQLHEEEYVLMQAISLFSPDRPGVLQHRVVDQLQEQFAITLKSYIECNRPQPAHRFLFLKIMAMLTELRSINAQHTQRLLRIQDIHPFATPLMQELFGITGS
Chain of Progesterone receptor (Homo sapiens) (P06401 whole entry, looked up): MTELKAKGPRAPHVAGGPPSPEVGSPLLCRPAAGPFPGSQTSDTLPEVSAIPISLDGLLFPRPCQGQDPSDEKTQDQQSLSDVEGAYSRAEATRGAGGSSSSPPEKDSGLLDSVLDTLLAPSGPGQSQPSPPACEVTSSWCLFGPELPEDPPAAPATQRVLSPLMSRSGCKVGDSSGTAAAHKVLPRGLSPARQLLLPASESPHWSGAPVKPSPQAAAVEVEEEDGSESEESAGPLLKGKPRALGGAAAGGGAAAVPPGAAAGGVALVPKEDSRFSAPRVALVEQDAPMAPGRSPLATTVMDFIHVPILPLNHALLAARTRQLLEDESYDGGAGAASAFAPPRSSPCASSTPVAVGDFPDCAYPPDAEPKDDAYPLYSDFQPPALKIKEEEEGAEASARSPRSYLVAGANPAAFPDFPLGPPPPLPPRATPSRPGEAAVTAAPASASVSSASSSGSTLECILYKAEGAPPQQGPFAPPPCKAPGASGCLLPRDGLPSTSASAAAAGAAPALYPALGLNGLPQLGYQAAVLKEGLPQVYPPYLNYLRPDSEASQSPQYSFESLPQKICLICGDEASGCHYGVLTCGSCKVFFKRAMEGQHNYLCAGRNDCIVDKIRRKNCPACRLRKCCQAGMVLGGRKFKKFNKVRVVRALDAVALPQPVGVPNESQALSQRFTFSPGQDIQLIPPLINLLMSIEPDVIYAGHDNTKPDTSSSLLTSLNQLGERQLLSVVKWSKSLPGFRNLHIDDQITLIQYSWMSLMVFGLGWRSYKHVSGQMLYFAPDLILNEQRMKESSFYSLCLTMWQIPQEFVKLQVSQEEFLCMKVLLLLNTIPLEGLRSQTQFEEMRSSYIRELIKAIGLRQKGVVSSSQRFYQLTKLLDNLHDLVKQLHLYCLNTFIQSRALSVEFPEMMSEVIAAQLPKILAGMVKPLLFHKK
Chain of Thyrotropin-releasing hormone receptor (Homo sapiens) (P34981 whole entry, looked up): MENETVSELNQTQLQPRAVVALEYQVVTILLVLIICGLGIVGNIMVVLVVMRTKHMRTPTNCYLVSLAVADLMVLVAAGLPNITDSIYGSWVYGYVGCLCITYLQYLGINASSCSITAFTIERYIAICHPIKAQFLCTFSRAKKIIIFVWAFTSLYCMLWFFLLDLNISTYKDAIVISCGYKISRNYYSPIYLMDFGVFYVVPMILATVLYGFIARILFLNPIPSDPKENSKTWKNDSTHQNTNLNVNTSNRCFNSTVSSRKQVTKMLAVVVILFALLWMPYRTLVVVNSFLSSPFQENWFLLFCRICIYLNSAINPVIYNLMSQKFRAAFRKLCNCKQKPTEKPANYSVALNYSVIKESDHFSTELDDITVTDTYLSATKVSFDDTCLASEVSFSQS
Chain of Cytochrome P450 2D6 (Homo sapiens) (P10635 whole entry, looked up): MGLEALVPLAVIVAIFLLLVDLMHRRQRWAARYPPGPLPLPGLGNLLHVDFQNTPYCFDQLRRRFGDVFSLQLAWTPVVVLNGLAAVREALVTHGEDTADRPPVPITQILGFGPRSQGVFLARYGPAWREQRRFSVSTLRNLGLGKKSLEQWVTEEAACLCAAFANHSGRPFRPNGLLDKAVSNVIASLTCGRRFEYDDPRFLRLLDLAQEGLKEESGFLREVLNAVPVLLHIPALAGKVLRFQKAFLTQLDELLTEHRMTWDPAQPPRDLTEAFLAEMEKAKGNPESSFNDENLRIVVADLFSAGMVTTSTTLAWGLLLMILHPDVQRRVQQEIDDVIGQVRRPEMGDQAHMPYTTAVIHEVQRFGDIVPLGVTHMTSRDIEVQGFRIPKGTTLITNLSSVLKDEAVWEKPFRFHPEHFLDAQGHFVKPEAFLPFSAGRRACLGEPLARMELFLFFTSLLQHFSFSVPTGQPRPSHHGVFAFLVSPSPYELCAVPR
Chain of Nuclear receptor subfamily 1 group I member 2 (Rattus norvegicus) (Q9R1A7 whole entry, looked up): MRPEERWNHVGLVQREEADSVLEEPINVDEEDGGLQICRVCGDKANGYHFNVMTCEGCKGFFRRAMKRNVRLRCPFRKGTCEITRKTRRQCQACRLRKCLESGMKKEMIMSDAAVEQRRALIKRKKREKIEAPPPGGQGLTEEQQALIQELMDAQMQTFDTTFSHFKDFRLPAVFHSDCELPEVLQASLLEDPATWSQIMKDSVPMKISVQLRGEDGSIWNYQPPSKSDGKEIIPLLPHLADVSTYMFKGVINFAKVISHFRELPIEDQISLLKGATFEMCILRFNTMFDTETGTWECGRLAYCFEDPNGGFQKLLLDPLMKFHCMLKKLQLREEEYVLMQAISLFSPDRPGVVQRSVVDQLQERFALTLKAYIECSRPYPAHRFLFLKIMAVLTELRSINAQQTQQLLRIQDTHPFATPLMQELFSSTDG

Structure (SMILES)	Potency [1]	Potency [2]	Potency [3]	Potency [4]	Potency [5]	Potency [6]	Potency [7]	Potency [8]	Potency [9]	Potency [10]	Potency [11]	max activation [12]	Potency [13]	Potency [14]	Potency [15]	Potency [16]	Potency [17]	Potency [18]	Potency [19]	Potency [12]
CCCCCCC[N+](CC)(CC)CCCCc1ccc(Cl)cc1	26.6 µM (active)	inactive	inactive	inactive	inactive	inactive	inactive	inactive	inactive	inactive	inactive	-3.24% (inactive)	inactive							
CCCCCCCCn1sc(Cl)c(Cl)c1=O	inactive	inactive		21.9 µM (active)	34.7 µM (active)				inactive	inactive	61.1 µM (active)			inactive	inactive	2.73 µM (active)				
CCCN(CCC)C(=O)C(CCC(=O)OCCCN1CCN(CCOC(=O)Cc2c(C)n(C(=O)c3ccc(Cl)cc3)c3ccc(OC)cc23)CC1)NC(=O)c1ccccc1 (stereo unspecified)	21.1 µM (active)	inactive		inactive	inactive			18.8 µM (active)			10.6 µM (active)			inactive	inactive	26.6 µM (active)	26.6 µM (active)	27.5 µM (active)		
CCCCCCOC(=O)c1ccc(O)cc1	inactive		38.6 µM (active) and 21.7 µM (active)	inactive	inactive	inactive	inactive	inactive		inactive	inactive			inactive	inactive		inactive		inactive	
Nc1ccccc1O	67.7 µM (active)	inactive		inactive		inactive	inactive	60.3 µM (active)		inactive	13.5 µM (active)					24 µM (active)			inactive	
S=c1[nH]c2ccccc2s1	inactive	inactive		inactive	inactive	inactive	inactive		inactive		30.6 µM (active)					64.8 µM (active)		39.9 µM (active)	inactive	
Oc1ccc(Cl)cc1Sc1cc(Cl)ccc1O	29.8 µM (active)		7.68 µM (active) and 9.44 µM (active)	inactive	inactive			15.3 µM (active)	inactive	inactive	27.3 µM (active)			54.4 µM (active)	inactive	30.6 µM (active)	38.5 µM (active)	inactive	inactive	
C[C@H](CCC(=O)O)[C@H]1CC[C@H]2[C@@H]3CC[C@@H]4C[C@H](O)CC[C@]4(C)[C@H]3CC[C@]12C	inactive		19.3 µM (active) and 48.6 µM (active)		inactive			inactive		48.4 µM (active) and 61.1 µM (active)	54.5 µM (active)			24.2 µM (active) and 61.1 µM (active)	30.5 µM (active) and 38.6 µM (active)	48.4 µM (active)	60.9 µM (active)	inactive and 35.6 µM (active)		
Clc1ccccc1C(c1ccccc1)(c1ccccc1)n1ccnc1	54.5 µM (active) and inactive		9.44 µM (active)		34.7 µM (active) and inactive	inactive	inactive	17.2 µM (active)	inactive		770 nM (active) and 11.9 µM (active)		3.98 µM (active)	5.45 µM (active) and 29.8 µM (active)	7.7 µM (active)	8.63 µM (active) and 7.5 µM (active)	48.6 µM (active)	39.9 µM (active)		3.98 µM (active)
CC1=C(/C=C/C(C)=C/C=C/C(C)=C/C=O)C(C)(C)CCC1	60.8 µM (active)		54.2 µM (active)			inactive		60.8 µM (active)			15.3 µM (active)			68.2 µM (active)	60.8 µM (active)	21.6 µM (active)	60.8 µM (active)		inactive	
COC(=O)C1=C(C)NC(C)=C(C(=O)OCC(C)C)C1c1ccccc1[N+](=O)[O-] (stereo unspecified)	54.5 µM (active) and inactive		10.6 µM (active)	inactive	inactive	inactive	inactive	61.1 µM (active)	inactive	inactive						61.1 µM (active) and 29.8 µM (active)	54.5 µM (active)		inactive	
COCCCC/C(=N\OCCN)c1ccc(C(F)(F)F)cc1	inactive	inactive							inactive							inactive	inactive	1.95 µM (active)	inactive	
Cc1cc(O)c2ccccc2c1O	29.8 µM (active)		23.7 µM (active)	19 µM (active)	23.9 µM (active)	inactive	inactive	16.8 µM (active)		inactive	inactive	10% (inactive)	inactive			10.6 µM (active)	33.5 µM (active)			
CC(=O)N1CCN(c2ccc(OC[C@H]3CO[C@](Cn4ccnc4)(c4ccc(Cl)cc4Cl)O3)cc2)CC1	61.1 µM (active)		13.7 µM (active)					27.3 µM (active)	68.6 µM (active)	inactive	inactive	-4.95% (inactive)	inactive	30.6 µM (active)	30.6 µM (active)	27.3 µM (active)	61.1 µM (active)		inactive	
Cc1ccc2oc(CN(Cc3ccccc3)C(=O)Nc3c(F)cc(F)cc3F)c(-c3ccc(Cl)cc3)c2c1	inactive	inactive		inactive	inactive	inactive	inactive	inactive	inactive	inactive	3.74 µM (active)						inactive	0.194 µM (active)	inactive	
